Z-score and composite z-score data for 4 compounds are collected here from PubChem BioAssay.

The nature of assay [1]: optical density shifts of acrAB sulA E. coli – strain DRC41, OD650, 48 h, E. coli filamentation inducer project, primary screen (AID 1152).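 Further: E. coli MC1000 strain DRC41 lacking acrAB efflux pump and sulA.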 To be noted: higher = more signal, called active from +8 up or from −8 down.
Assay [2] in a line: probe aLefty1 binding on compound microarray – biochemical, small-molecule microarray, 635/667 nm fluorescence, primary screen (AID 1153).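 Further: score merges spot fluorescence with signal-to-noise ratio from the scanned slide images.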 To be noted: higher = more signal.
Assay [3] is described as follows: plasmodial surface anion channel blockers, osmotic lysis – cell-based, P. falciparum Indochina, OD700, 1 h, primary screen (AID 1154). The following applies: P. falciparum Indochina infected RBC osmotic lysis, higher = more signal, called active from +8 up or from −8 down.
Assay [4] can be described thus: plasmodial surface anion channel blockers, osmotic lysis – cell-based, P. falciparum Indochina, OD700, 2 h, primary screen (AID 1155).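 Further: lysis reports solute entry through the parasite surface anion channel PSAC.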 The following applies: P. falciparum Indochina infected erythrocytes, higher = more signal, called active from +8 up or from −8 down.
Assay [5] is described as follows: changes in parasitized red cell lysis, either direction – P. falciparum Indochina, OD700, 3 h, PSAC antagonist project, primary screen (AID 1156). The following applies: P. falciparum-infected erythrocytes, osmotic lysis, higher = more signal, called active from +8 up or from −8 down.
Assay [6] is described as follows: plasmodial surface anion channel blockers, osmotic lysis – cell-based, P. falciparum Indochina, OD700, 18 h, primary screen (AID 1157). The following applies: P. falciparum Indochina infected erythrocytes, osmotic lysis OD700, 18 h; higher = more signal, called active from +8 up or from −8 down.
Assay [7] is described as follows: S6 kinase pathway phospho-S6 level changes – cell-based, A549, cytoblot, luminescence, serum-stimulated, primary screen (AID 1158).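 Further: serum-stimulated A549 lung adenocarcinoma cells; signal is phosphorylated S6 detected by cytoblot immunostaining with HRP secondary.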 To be noted: 5 h, higher = more signal.
In assay [8] the target is NADPH oxidase 2 (Homo sapiens) (UniProt P04839). Kind of assay: compounds shifting NOX2 Amplex Red fluorescence – cell-based, HEK293-NOX2, PMA-stimulated, NOX inhibitor project, primary screen (AID 1159). Further: test concentration not given here. The following applies: 45 min, higher = more signal, called active from +8 up or from −8 down.
In assay [9] the target is NADPH oxidase 4 (Homo sapiens) (UniProt Q9NPH5). The assay can be described thus: compounds shifting NOX4 Amplex Red fluorescence – cell-based, HEK293-NOX4, tetracycline-induced, NOX inhibitor project, primary screen (AID 1160). To be noted: HEK293-NOX4, Amplex Red H2O2 fluorescence, 45 min; higher = more signal, called active from +8 up or from −8 down.
For assay [10], the target named is NADPH oxidase 5 (Homo sapiens) (UniProt Q96PH1). The assay can be described thus: compounds shifting NOX5 Amplex Red fluorescence – cell-based, HEK293-NOX5, NOX inhibitor project, primary screen (AID 1161). To be noted: HEK293-NOX5, ionomycin, 45 min, higher = more signal.
Assay [11] is described as follows: compound effects on lung adenocarcinoma cell viability – A549, calcein-AM fluorescence, 48 h, basal, profiling panel (AID 1162). Further: test concentration not given here. The following applies: higher = more signal.
The nature of assay [12]: compound effects on differentiated 3T3-L1 adipocyte viability – cell-based, 3T3-L1 adipocytes, calcein-AM fluorescence, 48 h, basal, profiling panel (AID 1163). Further: test concentration not given here. To be noted: 3T3-L1 adipocytes viability, higher = more signal.
A short description of assay [13]: compound effects on hepatocellular carcinoma cell viability – HepG2, calcein-AM fluorescence, 48 h, basal, profiling panel (AID 1164). Further: test concentration not given here. The following applies: higher = more signal.
The nature of assay [14]: compound effects on multiple myeloma cell viability – MM1S, calcein-AM fluorescence, 48 h, basal, profiling panel (AID 1165).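 Further: viability of MM1S multiple myeloma cells under basal unstimulated conditions; test concentration not given here.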 The following applies: higher = more signal.
Assay [15] in a line: calcein-AM signal in unstimulated myeloma cells – cell-based, calcein-AM fluorescence, 48 h, PK04 Diversity Set, profiling panel (AID 1166).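 Further: cells grown under basal conditions without added stimulus; test concentration not given here.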 The following applies: RPMI8226 myeloma viability, higher = more signal.
Assay [16] in a line: JC-1 mitochondrial signal, unstimulated HepG2 cells – cell-based, JC-1 fluorescence, 24 h, 100 nL compound, profiling panel (AID 1167). Further: test concentration not given here. To be noted: HepG2 mitochondrial potential, higher = more signal.
The nature of assay [17]: JC-1 mitochondrial signal, unstimulated adipocytes – cell-based, JC-1 fluorescence, 3T3-L1 adipocytes, 24 h, 100 nL compound, profiling panel (AID 1168). Further: test concentration not given here. The following applies: JC-1 mitochondrial fluorescence, higher = more signal, called active from +8 up or from −8 down.
The nature of assay [18]: JC-1 mitochondrial signal, unstimulated myeloma cells – cell-based, JC-1 fluorescence, RPMI8226, 24 h, 100 nL compound, profiling panel (AID 1169). Further: test concentration not given here. To be noted: JC-1 mitochondrial potential fluorescence, higher = more signal.
Assay [19] can be described thus: JC-1 mitochondrial signal, unstimulated MM1S myeloma – cell-based, JC-1 fluorescence, 24 h, 100 nL compound, profiling panel (AID 1170). Further: test concentration not given here. To be noted: MM1S mitochondrial potential, higher = more signal.
Assay [20] is described as follows: resazurin metabolic signal in A549 cells – cell-based, resazurin fluorescence, 24 h, PK04 Diversity Set, profiling panel (AID 1171). Further: test concentration not given here. To be noted: A549 viability, higher = more signal, called active from +8 up or from −8 down. On the technique in general: Resazurin is reduced to fluorescent resorufin, in cell work by metabolically active cells.

Calls of active or inactive are those of the source.

Sequence of NADPH oxidase 2 (Homo sapiens) (P04839 whole entry, looked up): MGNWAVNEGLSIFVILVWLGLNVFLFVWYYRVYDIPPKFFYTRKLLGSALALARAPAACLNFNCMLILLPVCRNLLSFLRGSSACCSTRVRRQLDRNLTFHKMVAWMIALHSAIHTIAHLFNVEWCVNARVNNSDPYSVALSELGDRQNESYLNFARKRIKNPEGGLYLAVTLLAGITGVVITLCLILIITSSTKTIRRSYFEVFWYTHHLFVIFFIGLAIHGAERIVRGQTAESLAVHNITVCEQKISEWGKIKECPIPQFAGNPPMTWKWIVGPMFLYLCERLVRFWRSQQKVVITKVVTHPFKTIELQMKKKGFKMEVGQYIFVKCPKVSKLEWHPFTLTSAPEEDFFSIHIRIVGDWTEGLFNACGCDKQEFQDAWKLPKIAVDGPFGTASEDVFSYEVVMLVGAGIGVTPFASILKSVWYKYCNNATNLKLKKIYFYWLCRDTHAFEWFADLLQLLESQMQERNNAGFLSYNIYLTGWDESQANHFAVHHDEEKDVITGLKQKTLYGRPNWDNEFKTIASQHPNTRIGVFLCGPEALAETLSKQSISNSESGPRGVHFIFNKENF
Sequence of NADPH oxidase 5 (Homo sapiens) (Q96PH1 whole entry, looked up): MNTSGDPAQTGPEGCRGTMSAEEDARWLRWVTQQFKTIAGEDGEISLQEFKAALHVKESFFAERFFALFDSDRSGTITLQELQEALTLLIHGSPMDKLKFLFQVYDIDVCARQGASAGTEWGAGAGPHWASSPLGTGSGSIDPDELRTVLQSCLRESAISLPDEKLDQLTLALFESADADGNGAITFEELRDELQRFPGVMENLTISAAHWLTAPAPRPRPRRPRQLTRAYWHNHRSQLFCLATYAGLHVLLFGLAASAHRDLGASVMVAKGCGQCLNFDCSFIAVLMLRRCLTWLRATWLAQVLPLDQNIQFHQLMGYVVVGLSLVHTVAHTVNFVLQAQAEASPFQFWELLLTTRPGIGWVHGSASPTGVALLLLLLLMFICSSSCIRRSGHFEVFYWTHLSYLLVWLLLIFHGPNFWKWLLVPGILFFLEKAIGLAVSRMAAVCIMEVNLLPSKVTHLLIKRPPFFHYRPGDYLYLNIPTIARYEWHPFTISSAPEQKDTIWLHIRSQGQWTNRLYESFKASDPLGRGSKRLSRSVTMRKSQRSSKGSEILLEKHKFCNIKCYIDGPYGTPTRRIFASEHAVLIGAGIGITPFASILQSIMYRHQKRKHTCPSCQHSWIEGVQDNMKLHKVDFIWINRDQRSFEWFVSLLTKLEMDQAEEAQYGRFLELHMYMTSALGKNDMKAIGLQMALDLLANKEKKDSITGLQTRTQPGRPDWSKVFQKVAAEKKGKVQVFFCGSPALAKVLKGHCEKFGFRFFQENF
Sequence of NADPH oxidase 4 (Homo sapiens) (Q9NPH5 whole entry, looked up): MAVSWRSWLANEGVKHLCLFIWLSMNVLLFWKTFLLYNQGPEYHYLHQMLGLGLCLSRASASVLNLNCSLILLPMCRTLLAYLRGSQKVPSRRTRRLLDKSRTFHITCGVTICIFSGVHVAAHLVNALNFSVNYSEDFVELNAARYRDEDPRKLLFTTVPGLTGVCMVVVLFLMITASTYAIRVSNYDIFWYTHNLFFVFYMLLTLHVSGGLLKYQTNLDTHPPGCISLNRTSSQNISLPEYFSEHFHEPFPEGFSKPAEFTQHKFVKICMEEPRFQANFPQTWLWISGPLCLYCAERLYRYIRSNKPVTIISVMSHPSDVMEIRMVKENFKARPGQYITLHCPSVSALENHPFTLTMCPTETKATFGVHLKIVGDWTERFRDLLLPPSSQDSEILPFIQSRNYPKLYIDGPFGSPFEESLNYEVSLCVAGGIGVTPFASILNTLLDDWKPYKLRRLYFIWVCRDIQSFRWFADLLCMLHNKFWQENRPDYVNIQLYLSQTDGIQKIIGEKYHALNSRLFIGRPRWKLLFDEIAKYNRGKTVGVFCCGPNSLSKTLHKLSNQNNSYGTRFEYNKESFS

With `CCOC(=O)[C@H](CC(C)C)NC(=O)CCC1CC(OC(=O)NCc2cccc3ccccc23)CC2(CCCC(COC(=O)NCc3cccc(C(F)(F)F)c3)O2)O1` (stereo not given in full), the z-score in assay [1] is 0.366 (inactive); in assay [3] it was -0.406 (inactive); in [4], -0.0787 (inactive); in assay [5], 0.976 (inactive); in assay [6], 0.613 (inactive); in assay [7], 0.273. The z-score is 0.176 (inactive) in assay [8]; 0.794 (inactive) in assay [9]; 0.259 in assay [10]; -0.442 in assay [11]; -0.302 in assay [12]; 0.8 in [13]. For the same compound, the z-score in [14] was 0.484; in assay [15], 0.38; in assay [16] it was 0.936; in assay [17] it was 0.346 (inactive); in assay [18] it was 0.0118; in assay [19] it was -0.851. Also, the z-score in [20] is -0.75 (inactive). The composite z-score in assay [2] was -0.144.

Take `CC(C)CCN1CCc2nc(COc3ccccc3)c3c(c2C1)CO[C@@H](C)C3`: the z-score in [1] is -0.152 (inactive); in assay [3] it was 3.22 (inactive); in assay [4], 0.326 (inactive); in assay [5] it was 0.331 (inactive); in assay [6], 0.101 (inactive); in [7], -0.356. Further, the z-score in assay [8] was 1.2 (inactive); in [9], 0.131 (inactive); in assay [10] it was 0.242; in [11], -0.304; in [12], -0.225; in assay [13], 0.665. Further, the z-score in assay [14] is 0.246; in [15], -0.396; in [16], 1.66; in assay [17], -0.000112 (inactive); in assay [18], -0.724; in [19] it was 1.09. For the same compound, the z-score in assay [20] is -0.0622 (inactive). The compound also showed a composite z-score in assay [2] of 0.0768.

On to `COC(=O)CC=C[C@@H](C)[C@@H](C=NOCC[C@@H]1C=C[C@H](OC(C)=O)[C@@H](COC(C)=O)O1)OC`, for which the z-score in [1] was -0.35 (inactive); in assay [3], 0.551 (inactive); in assay [4], 0.239 (inactive); in assay [5], -0.5 (inactive); in assay [6] it was 0.171 (inactive); in assay [7] it was -0.801. Besides, the z-score was 0.464 (inactive) in [8]; 0.934 (inactive) in assay [9]; 0.855 in assay [10]; 1.29 in assay [11]; -0.0264 in assay [12]; 0.436 in assay [13]. Moreover, the z-score in assay [14] is -0.616; in assay [15], 0.238; in assay [16] it was -0.514; in assay [17] it was -0.43 (inactive); in assay [18], -0.133; in assay [19], -0.324. For the same compound, the z-score in [20] is -0.393 (inactive). Also, in assay [2], the composite z-score was -0.0969.

For `CC(=O)OC[C@H]1O[C@@H](ON=C(C)CCN2CCCc3nc(C)c(C)cc32)[C@H](OC(C)=O)[C@@H](OC(C)=O)[C@@H]1OC(C)=O`, the z-score is -1.13 (inactive) in assay [1]; -0.72 (inactive) in assay [3]; 0.0956 (inactive) in [4]; 1.01 (inactive) in [5]; -1.18 (inactive) in assay [6]; 0.649 in [7]. Further, the z-score in assay [8] is 0.502 (inactive); in assay [9], -1.36 (inactive); in assay [10], -1.09; in assay [11] it was -0.984; in assay [12], 0.191; in [13], -0.563. Also, the z-score was -1.05 in assay [14]; -2.45 in assay [15]; -0.0457 in [16]; 0.553 (inactive) in [17]; -0.572 in [18]; -0.903 in assay [19]. Also, the z-score in assay [20] is 0.0264 (inactive). In assay [2], the composite z-score was -0.115.
